Molecules are shown by their SMILES. Results filed as inconclusive are left out. The source made the active and inactive calls. Calls come from the whole dose curve; as a rule, active = well fitted inhibition curve with a large enough effect; inconclusive = small, poorly fitted or top-dose-only effect; inactive = flat fitted curve, though single readings scatter. Where a SMILES comes first, the peptide text is derived from it. [ ]: non-standard residue; d: D form. pGlu = O=C1CC[C@@H](C(=O)O)N1; Thz = O=C(O)[C@@H]1CSCN1

What all share (assay): qHTS profiling for inhibitors of Plasmodium falciparum proliferation (AID 504749); note: nearly all actives have a fitted effect of over 60% in size
Common to all, as to conditions: P. falciparum in erythrocytes, SYBR Green DNA, 72 h; series mostly up to 28.7 µM
A general note: Quantitative high-throughput screening tests each substance at several concentrations.

In one experiment the test system is CP315. Summed up: (§1)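 Fluorescence of SYBR Green-bound parasite DNA, read at 485/535 nm, served as the growth measure. Infected erythrocytes were cultured with compound 72 h; artemisinin (0.29 uM) and DMSO wells defined the normalization range.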
Another experiment concerns CP325. The method in brief:
as §1

A further experiment concerns CP329. Summed up: as §1
A further experiment deals with CP335. Summed up: as §1
In a further experiment the test system is DFO2036. Summed up:
as §1

Another experiment relates to DIV14. Summed up: as §1
The subject of another experiment is DIV17. Summed up:
as §1

For another experiment, the system named is DIV30. Summed up: as §1
In the next experiment the test system is Dd2. Summed up:
as §1

A further experiment relates to ECU. The method in brief: as §1
Potency is the fitted concentration of half-maximal effect.

As for `CC(C(=O)O)c1ccc2c(c1)[nH]c1ccc(Cl)cc12` (stereo not given), the Potency result in the experiment on CP315, with CP325, in the experiment with CP329, in the experiment with CP335, in the experiment on DFO2036 and in the experiment with DIV14 was “inactive” throughout. Moreover, the Potency result with DIV17, with DIV30, in the experiment with Dd2 and with ECU was “inactive” each time.

For `Nc1ccc(O)c(C(=O)O)c1`, the Potency entry with CP315, with CP325, in the experiment with CP329, in the experiment with CP335, in the experiment with DFO2036 and in the experiment with DIV14 was “inactive” throughout. Besides, the Potency entry with DIV17, with DIV30, in the experiment on Dd2 and with ECU was “inactive” in each case.

In the case of `CCC1C(=O)OCC1Cc1cncn1C` (stereo not given), the Potency entry in the experiment on CP315, in the experiment with CP325, in the experiment on CP329, in the experiment with CP335, with DFO2036 and in the experiment with DIV14 was “inactive” each time. The Potency result in the experiment on DIV17, in the experiment with DIV30, with Dd2 and with ECU was “inactive” throughout.

As to `Nc1c(CC(=O)O)cccc1C(=O)c1ccc(Br)cc1`, the Potency entry with CP315, with CP325, in the experiment with CP329, in the experiment with CP335, in the experiment on DFO2036 and with DIV14 was “inactive” throughout. In addition, the Potency entry with DIV17, with DIV30, with Dd2 and in the experiment with ECU was “inactive” throughout.

As for `CCOc1ccc2nc(S(N)(=O)=O)sc2c1`, the Potency result in the experiment with CP315, with CP325, in the experiment on CP329, in the experiment with CP335, with DFO2036 and with DIV14 was “inactive” each time. For the same molecule, the Potency entry with DIV17, with DIV30, with Dd2 and in the experiment with ECU was “inactive” throughout.

Consider `COc1cc2c3cc1Oc1cc(ccc1O)C[C@@H]1c4c(cc(OC)c(O)c4Oc4ccc(cc4)C[C@@H]3N(C)CC2)CC[N+]1(C)C`, for which the Potency entry in the experiment with CP315, in the experiment on CP325, with CP329, with CP335, with DFO2036 and with DIV14 was “inactive” each time. In addition, the Potency entry with DIV17, with DIV30, in the experiment on Dd2 and with ECU was “inactive” each time.

For `O=C1CC[C@@H](C(=O)N2CSC[C@H]2C(=O)O)N1` ([pGlu]-[Thz]-OH), the Potency result with CP315, in the experiment on CP325, with CP329, with CP335, in the experiment with DFO2036 and in the experiment on DIV14 was “inactive” in each case. Further, the Potency result in the experiment with DIV17, in the experiment on DIV30, in the experiment on Dd2 and in the experiment on ECU was “inactive” in each case.

Consider `C=CC(N)CCC(=O)O` (stereo not given), for which the Potency entry in the experiment on CP315, in the experiment on CP325, in the experiment on CP329, in the experiment on CP335, in the experiment with DFO2036 and in the experiment with DIV14 was “inactive” throughout. Further, the Potency entry in the experiment on DIV17, in the experiment on DIV30, with Dd2 and with ECU was “inactive” each time.

Regarding `O=C(/C=C/c1ccccc1)NCCO`, the Potency result in the experiment on CP315, with CP325, in the experiment on CP329, in the experiment on CP335, in the experiment with DFO2036 and in the experiment on DIV14 was “inactive” throughout. For the same molecule, the Potency entry in the experiment on DIV17, in the experiment with DIV30, with Dd2 and with ECU was “inactive” in each case.

`C=C(Nc1ccc(OCC)cc1)Nc1ccc(OCC)cc1`: the Potency result in the experiment on CP315, with CP325, in the experiment on CP329, in the experiment on CP335, with DFO2036 and with DIV14 was “inactive” in each case. Also, the Potency entry in the experiment on DIV17, with DIV30, in the experiment on Dd2 and in the experiment on ECU was “inactive” in each case.

As to `[O-][n+]1ccccc1SSc1cccc[n+]1[O-]`, the Potency in the experiment with CP315 was 1690 nM (active); in the experiment on CP325, 953 nM (active); in the experiment with CP329, 1350 nM (active); with CP335, 601 nM (active); in the experiment on DFO2036, 891 nM (active); with DIV14, 757 nM (active). The Potency was 536 nM (active) in the experiment on DIV17, 1200 nM (active) with DIV30, 891 nM (active) in the experiment on Dd2 and 1120 nM (active) in the experiment with ECU.

On to `CCOC(=O)c1ccccc1O`, for which the Potency result with CP315, with CP325, in the experiment on CP329, in the experiment on CP335, in the experiment with DFO2036 and with DIV14 was “inactive” each time. Further, the Potency result in the experiment on DIV17, in the experiment with DIV30, with Dd2 and with ECU was “inactive” throughout.

As to `CC1OC1P(=O)(O)O` (stereo not given), the Potency result with CP315, in the experiment on CP325, with CP329, in the experiment with CP335, in the experiment on DFO2036 and in the experiment with DIV14 was “inactive” in each case. Besides, the Potency result with DIV17, with DIV30, in the experiment with Dd2 and with ECU was “inactive” in each case.

`Cc1ccc(C(=O)c2ccc(CC(=O)O)n2C)cc1`: the Potency result in the experiment with CP315, in the experiment on CP325, in the experiment with CP329, in the experiment on CP335, in the experiment on DFO2036 and in the experiment with DIV14 was “inactive” each time. Also, the Potency entry in the experiment on DIV17, with DIV30, in the experiment on Dd2 and in the experiment with ECU was “inactive” each time.

`c1ccc2sc(SSc3nc4ccccc4s3)nc2c1`: the Potency result in the experiment with CP315, with CP325, in the experiment with CP329, with CP335, in the experiment with DFO2036 and in the experiment with DIV14 was “inactive” throughout. In addition, the Potency result in the experiment on DIV17, in the experiment on DIV30, in the experiment on Dd2 and in the experiment with ECU was “inactive” in each case.

The record behind these values is PubChem BioAssay (NCATS).
